Screening data from PubChem BioAssay.
PAD4 FP inh = PAD4 (human) enzyme inhibition; Q9UM07; recombinant PAD4, RCA probe fluorescence polarization; inhibition, % at 6.36 µM; 330,000 compounds, 0.41% hits; AID 485272;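 active means percent inhibition above a cutoff equal to the mean of all tested compounds plus 3 SD, cut at about 15% in these data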;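 further: 0% = PAD4 with RCA probe and DMSO and 100% = probe without PAD4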
LYPLA1 counter = blocks human lysophospholipase 1, a PME1 counter-screen; 320,000 compounds, 0.16% hits; AID 2174; inhibition, % at 5.9 µM; recombinant LYPLA1, FP-Rh probe fluorescence polarization; O75608;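 active means inhibition above the mean of all tested compounds plus 3 SD, set per campaign, cut at about 14% in these data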;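 further: inhibitors block serine hydrolase probe labeling of LYPLA1 so polarization falls; 0% = enzyme with DMSO and 100% = wells lacking LYPLA1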
GSTO1 inh = GSTO1 inhibition, counter-screen for RBBP9 inhibitors; 300,000 compounds, 1.1% hits; P78417; inhibition, % at 5.96 µM; recombinant GSTO1, activity-based probe fluorescence polarization;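 active means inhibition above the campaign mean inhibition plus 3 SD, cut at about 35% in these data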;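 further: 0% = GSTO1-1 with DMSO and 100% = wells lacking GSTO1-1 enzyme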
PME-1 primary = blocks human protein phosphatase methylesterase 1; Q9Y570; recombinant PME-1, FP-Rh probe fluorescence polarization; inhibition, % at 5.9 µM; 320,000 compounds, 0.53% hits;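 active means inhibition above the campaign mean of all compounds plus 3 SD, cut at about 26% in these data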;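 further: competitive labeling of PME-1 active site by serine hydrolase directed probe; 0% = PME-1 with DMSO and 100% = wells lacking PME-1 enzyme; inhibitors block probe labeling so polarization falls and inhibition rises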
Target sequence (Q9Y570 whole entry, looked up): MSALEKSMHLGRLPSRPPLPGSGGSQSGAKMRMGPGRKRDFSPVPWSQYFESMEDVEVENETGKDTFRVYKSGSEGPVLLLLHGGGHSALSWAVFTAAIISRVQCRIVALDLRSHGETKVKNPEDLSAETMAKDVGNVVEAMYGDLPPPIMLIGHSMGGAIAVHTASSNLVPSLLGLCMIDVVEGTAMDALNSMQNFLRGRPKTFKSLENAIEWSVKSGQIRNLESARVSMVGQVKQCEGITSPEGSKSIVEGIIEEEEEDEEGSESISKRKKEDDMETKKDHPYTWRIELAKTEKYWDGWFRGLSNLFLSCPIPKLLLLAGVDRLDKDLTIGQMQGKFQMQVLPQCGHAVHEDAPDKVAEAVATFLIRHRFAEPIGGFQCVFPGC
LYPLA2 counter = counter-screen for PME1 inhibitors: inhibitors of human LYPLA2; O95372; AID 2177; recombinant LYPLA2, FP-Rh probe fluorescence polarization; 320,000 compounds, 0.38% hits; inhibition, % at 5.9 µM;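 active means inhibition above the screen-wide mean plus 3 SD, limit set per campaign, cut at about 26% in these data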;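 further: 0% = LYPLA2 with DMSO and 100% = wells lacking LYPLA2 enzyme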
Fam108B inh = counter-screen for RBBP9 inhibitors: inhibitors of mouse Fam108B; AID 1947; inhibition, % at 9.51 µM; 300,000 compounds, 0.33% hits; recombinant Fam108B, FP-Rh probe fluorescence polarization;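 active means inhibition above the screen mean inhibition plus 3 SD, computed separately per campaign, cut at about 18% in these data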;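 further: inhibitors lower polarization as less probe binds the enzyme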
An asterisk follows results filed as active; . = no result shown. The list is not random: actives were taken first. Their share in the collection is about 1.8%.

SMILES | PAD4 FP inh | LYPLA1 counter | GSTO1 inh | PME-1 primary | LYPLA2 counter | Fam108B inh
O=S1(=O)Nc2c(ccc3cccnc23)-c2ccccc21 | -1.5 | -0.5 | 54.9* | 5.3 | 0.7 | -7.1
COCCN1CN(S(=O)(=O)c2cccc(Cl)c2)c2nc3ccccc3nc21 | -3.9 | 2.7 | -3.8 | 16.6 | 4.8 | 2.1
CN(C)c1ccc(C=Nc2ccccc2)cc1 | -1.7 | 0.6 | 2.2 | -2.8 | 0.7 | -0.7
Cn1nnnc1SCC(=O)Nc1cc(S(=O)(=O)N2CCCC2)ccc1Cl | -3.1 | -0.1 | 6.2 | 1.4 | 0.3 | 0.3
C[C@H]1COC2=C1C(=O)C(=O)c1c2ccc2c1CCCC2(C)C | -9.9 | 4.6 | 68.0* | 11.0 | 48.0* | 9.7
c1ccc2sc(Nc3nc4cc5c(cc4s3)OCO5)nc2c1 | -2.1 | -0.9 | -0.2 | 47.2* | -0.4 | 2.6
Oc1ccc(/C=N/N2CCN(C3c4ccccc4-c4ccccc43)CC2)cc1O | 7.9 | -4.9 | 44.3* | 0.7 | 4.1 | 5.5
O=C(CN1CCCCC1)Nc1cc(S(=O)(=O)N2CCOCC2)ccc1N1CCCC1 | 2.4 | -2.3 | . | 9.5 | -9.9 | .
COc1ccc(N(C(=O)Cc2cccs2)C(C(=O)NC2CCCC2)c2ccncc2)cc1 (stereo unspecified) | -3.0 | 3.0 | 2.5 | 4.6 | 7.1 | -3.8
COc1ccccc1/C=C/C=N/n1c(-c2cc(-c3ccccc3)n[nH]2)n[nH]c1=S | 4.8 | -8.8 | -11.1 | 26.8* | 0.2 | 2.2
Cc1sc2ncnc(NCC(C)(C)N3CCOCC3)c2c1C | -5.6 | 0.9 | -6.6 | 0.1 | 4.6 | -5.3
Cc1ccccc1NC(=S)N=Nc1c(O)n(C)c2ccc(S(=O)(=O)N3CCOCC3)cc12 | -5.6 | -2.2 | 36.3* | 5.6 | 5.9 | 11.5
C1=CC2c3ccccc3NC(c3ccncc3)C2C1 (stereo unspecified) | -8.8 | -2.1 | 47.4* | 10.7 | 8.8 | 13.0
NS(=O)(=O)c1ccc(N/N=C/c2ccc(C(=O)O)cc2)c([N+](=O)[O-])c1 | 2.1 | 3.4 | -10.2 | -2.4 | 9.8 | 2.5
Cc1cc(NS(=O)(=O)c2ccc(Nc3nc(-c4sc(N)nc4C)cs3)cc2)no1 | -20.5 | -15.8 | 37.1* | -7.6 | -9.8 | 15.2
CC1(C)CC(=O)C2=C(C1)OC(N)=C(C#N)C2C#Cc1ccccc1 (stereo unspecified) | 3.4 | 2.1 | 35.2* | 1.2 | 4.5 | 1.1
O=C1C=C(O)c2c(O)cc(O)c(O)c2C1=O | -13.1 | 0.3 | 72.8* | 10.3 | 9.2 | 15.8
Cc1ccc(-c2nc(SCC(=O)Nc3cc(S(=O)(=O)N4CCCCC4)ccc3Cl)n[nH]2)cc1 | -1.1 | -24.3 | -12.6 | -29.8 | -58.0 | -25.8
CCOC(=O)CCN(Cc1cccs1)S(=O)(=O)c1ccc(F)cc1 | -1.4 | 0.6 | 37.5* | 2.5 | 4.7 | 5.8
CCN(C(=S)Nc1cccnc1)c1ccccc1 | 0.8 | 1.2 | -7.3 | -3.7 | 3.6 | -3.5
COC(=O)c1ccccc1C(=O)c1ccc2c(c1)NC(=O)CO2 | -0.4 | 2.3 | -5.1 | 39.4* | 4.8 | 2.9
CCCCn1c(CNC(=O)CCC)nc2ccccc21 | 0.9 | -1.5 | 0.0 | -2.1 | -2.1 | 1.3
CCN(CC)S(=O)(=O)c1ccc(C)c(NC(=O)COC(=O)c2ccc(C)c(S(=O)(=O)N3CCOCC3)c2)c1 | 1.7 | -0.6 | -1.1 | 51.5* | -1.1 | -6.4
Cc1c(C(=O)OC/C(O)=C(\C#N)c2nc3ccccc3[nH]2)oc2ccccc12 | -0.8 | -9.3 | 15.4 | 31.5* | -13.1 | -2.9
CCN(CC)S(=O)(=O)c1ccc(Cl)c(NC(=O)COC(=O)c2ccc(O)cc2)c1 | -2.7 | 3.0 | -1.2 | 29.0* | 0.4 | 0.3
Cc1cccc(NS(=O)(=O)c2ccc(C)c(C(=O)N(C)C)c2)c1 | -1.3 | 0.9 | . | -1.3 | 1.6 | .
O=C(Nc1nccs1)C1CC=CCC1 (stereo unspecified) | 0.9 | 4.9 | 4.3 | -1.6 | 6.3 | 1.9
Cc1ccnc(NS(=O)(=O)c2ccc(NC(=O)c3ccc([N+](=O)[O-])s3)cc2)n1 | -1.8 | 4.3 | 36.7* | 2.5 | 7.9 | 0.5
O=C(COC(=O)CCc1ccc(S(=O)(=O)N2CCOCC2)cc1)NC1CCCCCC1 | 0.6 | -1.6 | -5.4 | 2.3 | 3.3 | -3.1
Cc1cc(C(=O)Nc2cccc(C)c2C)c2ccccc2n1 | -2.5 | -0.8 | 3.1 | 0.1 | 7.7 | 3.3
